About 2,800 (7.6%) of roughly 37,000 compounds were called active. Another 1% or so got no clear call; they are omitted. The full list was thinned out, with actives kept by preference. Unmarked numbers belong to inactive results. Cut-off read from the data, not from the text of the source: active = inhibition above about 80%; inconclusive = no clear call, values can overlap the other calls; inactive = below that.
Experiment: NOMO-1 AML cell viability reduction, primary screen, STK33 inhibitor project, CellTiter-Glo luminescence (AID 2330)
Settings: NOMO-1 AML viability, 72 h, stronger effect = higher value, concentration not given here

SMILES	inhibition
CN1CCN(C(=O)CCc2nc(-c3ccc(Cl)cc3)no2)CC1	-5.54%
Cc1nc(SCC(=O)Nc2ccc(C(=O)O)cc2)[nH]c(=O)c1C	24.5%
Cc1noc(C)c1NC(=O)Nc1ccc2c(c1)C(=O)N([C@H](C)CO)C[C@H](C)[C@@H](CN(C)Cc1ccc3c(c1)OCO3)OCCCC[C@@H](C)O2	0.0539%
C[C@@H]1CN([C@H](C)CO)C(=O)Cc2cc(NS(C)(=O)=O)ccc2O[C@H]1CN(C)S(=O)(=O)c1ccccc1	-9.84%
COc1ccc(NC(=O)N(C)C[C@@H]2Oc3c(NS(=O)(=O)c4ccc(OC)cc4)cccc3C(=O)N([C@H](C)CO)C[C@@H]2C)cc1	14.6%
COc1ccc(NC(=O)N(C)C[C@@H]2Oc3ccc(NC(=O)CCCN(C)C)cc3CC(=O)N([C@H](C)CO)C[C@H]2C)cc1	-16.5%
CCOC(=O)c1c(CN2CCOCC2)nc2c3ccccc3ccn12	-2.66%
COc1ccc(CN(C)C[C@H]2Oc3c(NC(=O)C4CCCCC4)cccc3C(=O)N([C@@H](C)CO)C[C@@H]2C)cc1	15.7%
C[C@@H]1CN([C@@H](C)CO)C(=O)c2cccc(NS(=O)(=O)c3ccccc3)c2O[C@@H]1CN(C)S(=O)(=O)c1ccc(F)cc1	65%
C[C@@H]1CN([C@@H](C)CO)C(=O)c2cc(NC(=O)Nc3cccc4ccccc34)ccc2O[C@H]1CN(C)Cc1ccc(Oc2ccccc2)cc1	115% (active)
Cn1c(Cc2csc(N)n2)nnc1SC/C=C/c1ccccc1	23.5%
CC1(C)Cc2c(sc3ncn4nc(COc5ccc(Cl)cc5)nc4c23)C(C)(C)N1	142% (active)
CCOC(=O)c1nnn(-c2nonc2-n2cccc2)c1CN1CCOCC1	24.9%
C[C@@H]1CN([C@@H](C)CO)C(=O)c2cc(NS(=O)(=O)c3ccccc3)ccc2O[C@@H]1CN(C)Cc1ccc(C(=O)Nc2ccccc2N)cc1	110% (active)
O=C1c2ccccc2C(=O)C1c1cc(=O)[nH]c2c1ccc1ccccc12	11.8%
C[C@H](CO)N1C[C@H](C)[C@@H](CN(C)C(=O)Nc2ccccc2)Oc2ccc(N(C)C)cc2C1=O	14.4%
C[C@H](CO)N1C[C@H](C)[C@H](CN(C)Cc2ccc3c(c2)OCO3)Oc2c(NS(=O)(=O)c3ccccc3)cccc2C1=O	-8.2%
CC(=O)Nc1ccc(NC(=O)CC2C(=O)Nc3ccccc3N2C(C)=O)cc1 (stereo unspecified)	-5.07%
Cc1ccc(Cn2c(NCc3nc4ccccc4n3C)nc3ccccc32)cc1	7.82%
CC(C)NC(=O)N(C)C[C@H]1Oc2c(NS(=O)(=O)c3ccc(Cl)cc3)cccc2C(=O)N([C@@H](C)CO)C[C@H]1C	12.1%
C[C@H](CO)N1C[C@H](C)[C@H](CN(C)Cc2ccc(C(F)(F)F)cc2)Oc2ccc(NS(C)(=O)=O)cc2C1=O	3.14%
C[C@@H]1CN([C@H](C)CO)C(=O)c2cccc(NC(=O)c3nc4ccccc4s3)c2O[C@H]1CN(C)Cc1ccccc1	96.6% (active)

SMILES	inhibition
Cc1ccccc1NC(=O)CSc1nnc(-c2ccc([N+](=O)[O-])cc2)n1C	-7.25%
C[C@H]1CN([C@@H](C)CO)C(=O)Cc2cc(NC(=O)C3CC3)ccc2O[C@@H]1CN(C)C(=O)NC1CCCCC1	-0.0688%
Cc1sc2ncnc(SCC(=O)Nc3ccccc3)c2c1-c1ccccc1	26.6%
Cc1noc(C)c1NC(=O)Nc1ccc2c(c1)C(=O)N([C@@H](C)CO)C[C@H](C)[C@H](CN(C)S(=O)(=O)c1ccc(Cl)cc1)O2	-6.69%
C[C@H](CO)N1C[C@H](C)[C@@H](CN(C)Cc2ccc(Cl)c(Cl)c2)Oc2c(NC(=O)C3CCCCC3)cccc2C1=O	102% (active)
C[C@@H]1CN([C@H](C)CO)C(=O)Cc2cc(N(C)C)ccc2O[C@@H]1CN(C)Cc1ccccc1	124% (active)
C[C@H](CO)N1C[C@H](C)[C@H](CN(C)S(=O)(=O)c2cn(C)cn2)Oc2c(NC(=O)c3ccncc3)cccc2C1=O	29.1%
C=CCn1c(=O)c(C(=O)NCc2ccccn2)c(O)c2ccccc21	-12.4%
COC(=O)c1scc(S(=O)(=O)C(C)(C)C)c1-n1cccc1	100% (active)
C=C1C(=O)O[C@@H]2[C@H]3C(CO)=CC(=O)C3=C(C)C[C@H](OC(=O)Cc3ccc(O)cc3)[C@@H]12	120% (active)
Cc1ccc(S(=O)(=O)Nc2ccc3c(c2)CC(=O)N([C@@H](C)CO)C[C@H](C)[C@H](CN(C)Cc2ccccc2)O3)cc1	26%
O=C(CC(=O)c1ccccc1O)c1ccccc1	42.5%
C[C@@H]1CN([C@@H](C)CO)C(=O)Cc2cc(NC(=O)Nc3cccc4ccccc34)ccc2O[C@@H]1CN(C)CC1CCCCC1	117% (active)
Cc1noc(C)c1NC(=O)Nc1ccc2c(c1)C(=O)N([C@H](C)CO)C[C@H](C)[C@H](CN(C)Cc1ccc(Oc3ccccc3)cc1)O2	30%
COc1cc(O)cc(C)c1C(=O)OC1C(CO)OC(n2ccc(=O)[nH]c2=O)C1OC(C)=O (stereo unspecified)	6.97%
COC(=O)CSc1nnc(-c2ccc(Cl)cc2)n1-c1ccc(Br)cc1	95.1% (active)
S=c1cc(-c2ccccc2)oc(-c2ccccc2)c1	61.2%
Cc1ccc(S(=O)(=O)Nc2ccc3c(c2)C(=O)N([C@@H](C)CO)C[C@H](C)[C@H](CN(C)C(=O)Nc2ccc(C(F)(F)F)cc2)O3)cc1	4.18%
Oc1c(Cl)cc(Cl)c(Cl)c1Cc1c(O)c(Cl)cc(Cl)c1Cl	107% (active)
O=C(CS(=O)(=O)Cc1ccccc1)Nc1cccnc1	4.64%
O=C(CSc1ncnc2sc3c(c12)CCCC3)Nc1ccc(F)c(Cl)c1	-1.63%
C[C@H](CO)N1C[C@H](C)[C@H](CN(C)C(=O)Nc2ccc(C(F)(F)F)cc2)Oc2ccc(NC(=O)Nc3ccccc3)cc2C1=O	85.9% (active)

SMILES	inhibition
CC(C)NC(=O)Nc1cccc2c1O[C@H](CN(C)S(=O)(=O)c1cccs1)[C@@H](C)CN([C@H](C)CO)C2=O	-9.32%
Cc1ccc(NC(=O)C2C3C=CC(C3)C2C(=O)O)cc1 (stereo unspecified)	-5.27%
C[C@@H]1CN([C@@H](C)CO)C(=O)c2cccc(NC(=O)c3ccc(-c4nccs4)cc3)c2O[C@H]1CN(C)Cc1ccc(Cl)c(Cl)c1	97.3% (active)
CCC(Oc1cccc(NC(=O)c2ccccc2[N+](=O)[O-])c1)C(=O)c1ccccc1 (stereo unspecified)	2.87%
O=C(Cn1cc(C(=O)C2CC2)c2ccccc21)Nc1ccccc1Cl	3.17%
c1ccc2[nH]c(CSc3nc4ccccc4[nH]3)nc2c1	6.35%
COc1ccc(NC(=O)Nc2ccc3c(c2)C(=O)N([C@@H](C)CO)C[C@H](C)[C@@H](CN(C)Cc2ccc4c(c2)OCO4)O3)cc1	25%
CC[N+]1=C(C)C(C)(C)c2cc(-c3ccccc3)ccc21	123% (active)
Cc1ccc(S(=O)(=O)Nc2ccc3c(c2)CC(=O)N([C@@H](C)CO)C[C@@H](C)[C@@H](CN(C)S(=O)(=O)c2ccccc2)O3)cc1	5.59%
CC(C)NC(=O)N(C)C[C@@H]1Oc2ccc(NS(=O)(=O)c3cn(C)cn3)cc2C(=O)N([C@@H](C)CO)C[C@@H]1C	18.9%
O=C(O)CCCC(=O)Nc1ccc(F)cc1	13.9%
O=C(CC1SC(=NC2CC3C=CC2C3)NC1=O)Nc1ccccc1Cl (stereo unspecified)	8.48%
COC(=O)c1ccc(NC(=O)CN(c2ccc(C)c(Cl)c2)S(C)(=O)=O)cc1	-3.13%
O=c1[nH]c(CSCCO)nc2c1C1(CCCCC1)Cc1ccccc1-2	8.91%
C[C@H](CO)N1C[C@H](C)[C@@H](CN(C)Cc2ccc3c(c2)OCO3)Oc2c(cccc2N(C)C)C1=O	21.9%
C[C@@H]1CN([C@@H](C)CO)C(=O)c2cc(NC(=O)Nc3cccc4ccccc34)ccc2O[C@@H]1CN(C)C(=O)Nc1cccc2ccccc12	76.6%
C[C@H]1CN([C@@H](C)CO)C(=O)Cc2cc(NC(=O)C3CCCCC3)ccc2O[C@H]1CN(C)C(=O)Nc1ccc(C(F)(F)F)cc1	11.2%
CC(C)NC(=O)N(C)C[C@@H]1Oc2ccc(NC(=O)C3CCCCC3)cc2CC(=O)N([C@H](C)CO)C[C@@H]1C	27.6%
N#Cc1c(SCC(=O)Nc2ccc(F)cc2Cl)nc2c(c1C(F)(F)F)CCCCC2	24.5%
COc1ccc(CN(C)C[C@H]2Oc3c(NC(=O)NC4CCCCC4)cccc3C(=O)N([C@@H](C)CO)C[C@@H]2C)cc1	48.8%
COc1ccc(N(C(C)C(=O)Nc2cccc(Br)c2)S(C)(=O)=O)cc1 (stereo unspecified)	-13.9%
C[C@@H]1CN([C@@H](C)CO)C(=O)c2cccc(NC(=O)Nc3ccccc3)c2O[C@H]1CN(C)Cc1ccccc1	117% (active)

From PubChem BioAssay AID2330 (Broad Institute, 2010)
